High-throughput results: PubChem BioAssay, The Scripps Research Institute Molecular Screening Center
Rows were chosen to be rich in hits. Some 4.5% of all compounds tested hit in one or more screens of this group.
GAA850 FXN act: FXN promoter activators, primary screen, cell-based, luciferase luminescence, HEK293 lucGAA850; HEK293 lucGAA850 FXN promoter luciferase reporter, 24 h; percent of 10 µM SAHA response; activation, % at 6 µM; 0.56% of 360,000 active; AID 540364, 2011;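 active = activation above the average of all compounds screened plus 3 SD, cutoff fixed separately per campaign, cut at about 7.5% in these data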;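 note: 0% = DMSO wells and 100% = 10 µM SAHA wells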
ssDAF12 agonist: S. stercoralis DAF-12 nuclear receptor activators, primary screen, cell-based, luminescence, HEK293, GRIP1 co-expression, lit1-tk-luc | 1% of 370,000 active | HEK293 ssDAF-12/GRIP1 lit1-tk-luc reporter; % of 3 µM dafachronic acid response | AID 652126, 2013 | activation, % at 6.8 µM | Nuclear hormone receptor DAF-12 (Strongyloides stercoralis);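 active = activation above the mean over all tested compounds plus 3 SD, cut at about 0.9% in these data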;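 note: 0% = DMSO-only wells and 100% = 3 µM delta7-dafachronic acid wells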
hgDAF12 agonist: H. glycines DAF-12 receptor agonists, primary screen, cell-based, luminescence, HEK293, GAL4 fusion, UAS-luciferase | Nuclear hormone receptor DAF-12 (Heterodera glycines), GAL4 fusion | HEK293 GAL4-hgDAF12 UAS-luciferase reporter, agonist luminescence; normalized to butyrate control | activation, % at 6.8 µM | 1.8% of 370,000 active;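 active = activation above a cutoff set at the mean of all screened compounds plus 3 SD, cut at about 10% in these data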;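 note: 0% = DMSO wells and 100% = sodium butyrate wells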
DAX1 inh-1: DAX1 (NR0B1) inhibitors, primary screen, cell-based, HEK293, Gal4-DAX1, luciferase luminescence; inhibition, % at 6.75 µM; Nuclear receptor subfamily 0 group B member 1 (Homo sapiens), P51843; 0.99% of 340,000 active; HEK293 Gal4-DAX1 luciferase reporter;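 active = inhibition above the mean over all tested compounds plus 3 SD, cut at about 4.2% in these data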;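 note: 0% = DAX1-transfected cells with DMSO and 100% = empty-vector control cells with DMSO; inhibition shows as a rise in luminescence from relieved DAX1 repression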
Target sequence (P51843 207-470 limits assumed): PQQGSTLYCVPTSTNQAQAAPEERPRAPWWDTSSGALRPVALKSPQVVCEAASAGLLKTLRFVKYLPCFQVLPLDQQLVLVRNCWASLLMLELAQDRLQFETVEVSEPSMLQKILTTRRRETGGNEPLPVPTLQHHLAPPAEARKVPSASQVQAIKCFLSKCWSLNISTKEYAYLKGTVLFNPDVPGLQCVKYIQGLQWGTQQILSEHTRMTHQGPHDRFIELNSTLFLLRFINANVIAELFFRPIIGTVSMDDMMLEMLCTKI
DAX1 inh-2: DAX1 (NR0B1) inhibitors on StAR promoter, primary screen, cell-based, luminescence, SF-1 (NR5A1), full-length DAX-1; AID 652010, 2013; HEK293T StAR-luciferase reporter, SF-1/DAX-1 repression relief; 1.1% of 370,000 active; inhibition, % at 6.8 µM;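 active = inhibition above the mean over all tested compounds plus 3 SD, cut at about 3.6% in these data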;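 note: 0% = DAX-1 cells with DMSO and 100% = cells lacking DAX-1 with DMSO; higher inhibition means more luminescence from relief of DAX-1 repression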
hcDAF-12 act: H. contortus DAF-12 nuclear receptor activators, primary screen, cell-based, luminescence, HEK293, lit1-tk-luc reporter | HEK293 hcDAF-12 lit1-tk-luc reporter; 0% DMSO, 100% Δ7-dafachronic acid | activation, % at 6.8 µM | 1.4% of 370,000 active;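 active = activation above the mean of all tested compounds plus 3 SD, cut at about 5.5% in these data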;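 note: 100% = response to 3 µM Δ7-dafachronic acid high control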
GAA30 FXN cntr: GAA30 FXN promoter activators, confirmation, counter-screen for GAA850 frataxin promoter activator project, cell-based, luminescence, HEK293, lucGAA30, triplicate; activation, % at 6 µM; 66% of 1,900 active; HEK293 lucGAA30 FXN promoter luciferase, 24 h; DMSO = 0%, 5 µM ipriflavone = 100%; shares compounds with GAA850 FXN act;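 active = mean activation above the mean of solvent-only control wells plus 3 SD, cut at about 22% in these data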;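 note: counterscreen of GAA850 promoter hits where activity marks nonselective or luminescence artifacts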
FXN GAA850 conf: FXN GAA850 promoter activators in reporter cells, confirmation, cell-based, luminescence, HEK293 lucGAA850, triplicate; shares compounds with GAA850 FXN act; HEK293 lucGAA850 FXN promoter luciferase reporter, 24 h; 100% = activation by SAHA; activation, % at 6 µM; 86% of 1,900 active;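 active = mean activation above a set limit taken from the primary screen, cut at about 8% in these data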;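 note: 0% = DMSO wells and 100% = 10 µM SAHA wells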
Numbers without * were called inactive; . = not tested or not shown.

SMILES	GAA850 FXN act	ssDAF12 agonist	hgDAF12 agonist	DAX1 inh-1	DAX1 inh-2	hcDAF-12 act	GAA30 FXN cntr	FXN GAA850 conf
C[C@@H](NC(=O)c1coc(=O)c(Br)c1)c1ccccc1	8.8*	-1	2	1	0	-1	-10	5
O=C(c1ccccc1)c1cc2cc(Cl)ccc2[nH]1	8.3*	1	5	2	1	3	87*	35*
CCOc1c(Cl)cc(C(=O)NCCN2CCCCC2)cc1Cl	13*	-1	-2	0	0	-2	9	6
COc1ccc(Cn2ccc3ccc(-c4ccc5ccn(Cc6ccccc6F)c5c4)cc32)cc1	.	0	3	.	-1	1	.	.
CCCCOCCCNC(=O)C[C@@H]1C(=O)N(Cc2ccc(OC)cc2)C2=CCN(C(=O)OC(C)(C)C)C[C@]21C(=O)OCC	.	-2	0	.	-1	-3	.	.
O=C(Nc1ccc(F)cc1)OCCCN1C(=O)CCC12CCCCC2	.	-1	3	.	1	-1	.	.
O=C(O)C1C2C=CC(C2)C1C(=O)NCc1ccco1 (stereo unspecified)	0	-1	2	-1	0	-1	.	.
Cc1cc(C)nc(N2N=C(C(C)(C)C)CC2=O)n1	16*	-1	-1	0	1	-2	21	8.0*
O=C(Cc1ccccc1)Nc1cccc(N2C(=O)C=CC2=O)c1	9.0*	-1	-2	0	0	-3	3	7
CCOC(=O)C1=NOC(C(=O)NCCO)(C(=O)C2CC2)C1 (stereo unspecified)	.	-1	1	.	-1	-2	.	.
Fc1cccc(Cn2ccc(-c3ccc4c(c3)OCO4)n2)c1	9.4*	0	9	2	0	0	84*	25*
Brc1ccc2oc(-c3ccn[nH]3)cc2c1	7.8*	0	6	.	1	4	116*	38*
COc1ccc(/C=C2\SC(N3CCCCC3)=NC2=O)cc1OC	9.5*	-2	1	0	0	0	29*	21*
CCCC1CCC2(CC1)CCC2OC(=S)Nc1ccccc1C(F)(F)F (stereo unspecified)	.	-1	3	.	.	-1	.	.
COc1cccc2sc(NNC(=O)C3=COCCO3)nc12	8.2*	-1	4	-1	1	-1	86*	33*
CCN(C[C@H]1N[C@@](C)(C(=O)OC)[C@H]2C(=O)N(Cc3ccccc3)C(=O)[C@@H]12)C(=O)Nc1ccc(Cl)cc1	14*	-1	-2	-2	2	-1	37*	15*
CCCC[C@H]1C2CC(OC(=O)NCCCC(=O)OCC)C(C2)[C@H]2CCCCN21 (stereo partly specified)	.	-1	0	.	0	-2	.	.
COc1cccc(Nc2nc(C(N)CCc3ccccc3)cs2)n1 (stereo unspecified)	8.3*	-2	-2	.	0	0	-4	7.7*
Cc1cc2nc3ccc(N(C)C)cc3nc2cc1N	7.8*	1.1*	9	3	4.4*	6.3*	119*	34*
COc1ccc(C(=O)NCCS(=O)(=O)N2CCCCCC2)cc1	2	0	1	2	-2	-1	.	.
Cc1c(/C=N/NC(=O)c2ccc3c(c2)OCO3)cnn1C	1	0	4	1	0	0	.	.
Cc1cc(=O)[nH]c(SCc2nc3ncccn3c2Br)n1	2	-1	-1	0	0	0	.	.
Cc1cc2c(cc1C)N(CC(=O)N1CCCC1)C(=O)CC(c1ccccc1)=N2	7.8*	0	2	2	0	4	78*	22*
O=C(OCc1ccccc1)[C@H](Cc1ccccc1)NC(=O)[C@@H]1CC=C[C@@H]2CCN(CCc3ccccc3)C(=O)[C@@H]21	.	-2	0	.	.	-1	.	.
NC(CCc1ccccc1)c1csc(NC(=O)Nc2ccccc2Oc2ccccc2)n1 (stereo unspecified)	11*	-1	4	.	0	-1	9	16*
SMILES	GAA850 FXN act	ssDAF12 agonist	hgDAF12 agonist	DAX1 inh-1	DAX1 inh-2	hcDAF-12 act	GAA30 FXN cntr	FXN GAA850 conf
COc1ccc(C(O)c2ncc(-c3ccc4ccccc4c3)[nH]2)cc1F (stereo unspecified)	-1	-2	2	.	1	0	.	.
Cc1ccc(NC(=O)c2cccnc2)cc1S(=O)(=O)N(C)C	1	-1	-3	0	0	0	.	.
Cc1noc(C)c1NC(=O)N(C)C[C@@H]1OCc2cnnn2CCCC(=O)N([C@@H](C)CO)C[C@H]1C	0	0	4	1	0	1	.	.
CCCC(CC)Sc1nc2c([nH]1)c(=S)n(C)c(=O)n2C (stereo unspecified)	15*	-1	-6	-2	-1	-2	17	14*
COc1ccc(C(=O)NCCN(C)C)c2nc3ccccc3cc12	10*	0	-6	-3	-4	5.8*	-14	71*
C/C(C=NNC(=O)c1cc(-c2ccc(Cl)cc2)n[nH]1)=C\c1ccccc1	.	-2	-1	.	-2	2	.	.
COc1ccc(-c2cnnc(N/N=C/c3ccc(O)c(OC)c3)n2)cc1	-2	-1	3	-3	-3	0	.	.
Cc1cc2nc(N)sc2cc1C	8.4*	0	9	2	2	1	109*	27*
